# Reference: PubChem BioAssay AID2546 (National Center for Advancing Translational Sciences (NCATS), 2010)
# Values joined by “and” are separate entries in the source; they are usually repeats but may differ in a detail not shown here. Equal values may be shown once. The campaign covered roughly 310,000 compounds. About 11,000 (3.5%) were called active. Roughly 8% stayed inconclusive and do not appear here. The full list was thinned out, with actives kept by preference. Values without a mark were called inactive. Calls come from the whole dose curve; as a rule, active = well fitted inhibition curve with a large enough effect; inconclusive = small, poorly fitted or top-dose-only effect, or effect the other way; inactive = flat fitted curve, though single readings scatter.
# Assay: VP16 counterscreen qHTS for inhibitors of ROR gamma transcriptional activity;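 note: Gal4-VP16 expression switched on by copper sulfate through the metallothionein promoter; nearly all actives have a fitted effect of over 50% in size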
# Details: Drosophila S2 Gal4-VP16 UAS-luciferase, luminescence, 20 h; series mostly up to 53.6 µM; activity, negative = inhibition: at the top concentration
# Source text: NIH Molecular Libraries Probe Production Network [MLPCN]
# NIH Chemical Genomics Center [NCGC]
# Assay Provider: Dan Littman, New York University
# The retinoic acid-related orphan receptor (ROR) gamma is a transcription factor that has a central role in the differentiation of Th17 cells, a subset of T helper cells that secrete the inflammatory cytokines IL-17, IL-17F, and IL-22. Th17 cells have been implicated in graft versus host disease, autoimmune disease and asthma. ROR gamma is induced in naive T helper cells in the presence of TGF-beta combined with IL-6, IL-21, or IL-23, and thereafter directs the expression of the Th17 lineage cytokines. To identify nonspecific inhibitors, a Drosophila Schneider cell line was stably transfected with two vectors: a gene expressing a fusion of the Gal4 DNA binding domain and VP16 transactivation domain under the control of the metallothionine promoter and a Photinus luciferase reporter regulated by the Gal4 binding site enhancer, UAS. […] Small molecule inhibitors that inhibit components common to the RORgt and VP16 assays, such as the Gal4 DNA binding domain or the UAS luciferase reporter, will be active in both assays and thus scored as nonspecific.
# For screening, 600 cells in 4 uL/well were dispensed into white solid 1536-well plates (Grenier) using a solenoid-based dispenser. Following transfer of 23 nL compound or DMSO vehicle by a pin tool, the plates were incubated 1 hr at ambient temperature, and 1 uL/well copper sulfate (700 uM final concentration) was added. The plates were centrifuged 15 s at 1000 RPM and incubated 20 hr at ambient temperature. After addition of 1.5 uL Photinus luciferase detection reagent, the plates were incubated 10 min at ambient temperature and then read by a ViewLux (Perkin Elmer) to detect luminescence.
# % is set by controls: 0 for no effect and ±100 for the full control effect; potency is the fitted concentration of half-maximal effect.
Structure (SMILES),Potency,"activity, negative = inhibition"
Cc1ccc(/C=C2/SC(=S)N(CCC(=O)NCCCN3CCOCC3)C2=O)cc1,,5.47%
COc1cccc(/C=C/c2ccc3ccccc3n2)c1OC(C)=O,5.01 µM (active),
CN(Cc1ccccc1)C(=O)CSc1nc2ccccc2[nH]1,,-4.72%
CC(C)[C@@H]1COC(c2cccc(C3=N[C@H](C(C)C)CO3)c2)=N1,,5.4%
Cc1cc(Cl)c2oc(C(=O)N(C)C(C)c3ccccn3)c(C)c2c1 (stereo not drawn),,27.8%
CC1CCN(S(=O)(=O)c2ccc3[nH]c(=O)ccc3c2)CC1,,-0.775%
COC(=O)c1c(NC(=O)C2CC(C)=C(C)CC2C(=O)O)sc2c1CCCCC2 (stereo not drawn),,-2.79%
COc1ccc(N2C(=O)C(Cc3ccccc3)NC2=S)cc1 (stereo not drawn),,2.35%
CN(Cc1ccccc1Cl)C(=O)C1CCC(=O)N(CCc2cccc(F)c2)C1 (stereo not drawn),,-0.0132%
O=C(NCc1ccco1)c1cccn2c(=O)c3c4c(sc3nc12)CCCC4,11.2 µM (active),
CCOC(=O)c1cnc(Nc2nc3ccccc3o2)nc1CSC(=S)N1CCCCC1,1 µM (active),
CCOC(=O)C(C)Sc1nc2ccccc2c(=O)n1CC1CCCCC1 (stereo not drawn),,6.17%
O=C(Nc1ccc(Cl)c(Cl)c1)c1ccccc1NC(=O)C1CC=CCC1C(=O)O (stereo not drawn),,2.06%
Cc1cc(F)ccc1NC(=S)NCCc1ccccc1,5.62 µM (active),
COc1ccccc1CC(=O)NCCc1c[nH]c2ccccc12,,1.31%
Cc1ccc(-c2noc(C3CCCN(C(=O)c4cccc(Cl)c4)C3)n2)o1 (stereo not drawn),,4%
Nc1nc(Nc2ccccc2F)nc(NC2CCCCC2)c1[N+](=O)[O-],,-20.7%
CC(NCC(=O)Nc1cc(Cl)cc(Cl)c1)c1ccccc1 (stereo not drawn),,-25.8%
COc1ccc(NC(=O)CCCC2CCCCC2)c(OC)c1,,9.83%
COCCCNC(=S)NC(=O)c1ccc([N+](=O)[O-])cc1,17.8 µM (active),
O=C(Nc1ccccc1C(F)(F)F)N1CCCC1c1cccnc1 (stereo not drawn),,-1.56%
NS(=O)(=O)c1ccc(CCNS(=O)(=O)c2cccc3cccnc23)cc1,,2.36%
Cc1cccc(C)c1NC(=O)C(Cl)C(=O)c1ccccc1 (stereo not drawn),22.4 µM (active),
Cc1nnc(NC(=O)Nc2ccc(Cl)c(Cl)c2)s1,,1.23%
COCCCNS(=O)(=O)c1cccc(S(=O)(=O)c2cccc(S(=O)(=O)NCCCOC)c2)c1,,-23.9%
O=C(NC1CC1)C(Cc1ccccc1)NS(=O)(=O)c1ccccc1F (stereo not drawn),,-1.56%
COc1ccc(-c2cc(=O)oc3cc(OCC(=O)N(C)C4CCS(=O)(=O)C4)ccc23)cc1 (stereo not drawn),,-13%

Structure (SMILES),Potency,"activity, negative = inhibition"
O=C1C(=O)N(CCN2CCOCC2)C(c2cccc(Cl)c2)/C1=C(/O)c1ccc2c(c1)OCO2 (stereo not drawn),,6.2%
COc1ccc(-n2ncc3c2CC(C)(C)CC3NC(=O)CCc2c(C)noc2C)cc1 (stereo not drawn),,-3.92%
Oc1c(Cl)cc(Cl)c(Cl)c1Cc1c(O)c(Cl)cc(Cl)c1Cl,3.16 µM (active) and 7.08 µM (active) and 3.98 µM (active),
CCOc1ccc2[nH]c(=O)c(CN(CCCO)S(=O)(=O)c3ccc(F)cc3)cc2c1,,0.404%
O=C(CN(CC1CCCO1)C(=O)CNS(=O)(=O)c1ccc(Cl)cc1)NCc1ccccc1 (stereo not drawn),,-2.89%
Cc1cc(N/N=C/c2ccccc2F)c2ccccc2n1,,21.9%
Cc1cc(C(=O)Cn2cnc3cc([N+](=O)[O-])ccc3c2=O)c(C)n1CC1CCCO1 (stereo not drawn),,9.33%
COc1ccccc1/C=C/C(=O)NC(=S)N1CCOCC1,8.91 µM (active),
O=C(Nc1nc(-c2ccc(-c3ccccc3)cc2)cs1)c1cnccn1,2 µM (active),
CC(C)c1ccc(/C=C2\NC(=O)NC2=O)cc1,,-18.8%
c1ccc(-c2noc(-c3cccs3)n2)nc1,12.6 µM (active),
COc1cc2c(cc1/C=C1/NC(=O)N(c3ccccc3)C1=O)OCO2,,-13.3%
CCC(=O)/C(=C(/O)c1ccccc1)c1nc2ccccc2[nH]1,,-1.81%
CCc1cc(-c2n[nH]c(=S)n2CC(C)C)cs1,11.2 µM (active),
Cc1cccc(NC(=O)Nc2nnc(-c3ccccc3)o2)c1,,7.84%
Cc1cc(C)n(CC(O)COc2ccc(C(C)(C)C)cc2)n1 (stereo not drawn),,2.58%
COc1ccc(NC(=O)Nc2cccc3cccnc23)cc1,,3.34%
COc1cc(OC)cc(C(=O)NCCSCc2ccc(Cl)cc2)c1,,-7.09%
O=C(Nc1cccnc1)c1cccc(S(=O)(=O)N2CCCC2)c1,,20.1%
CCC(=O)c1cn(CCOc2ccccc2OC)c2ccccc12,,-8.86%
CC(=O)Nc1ccc(S(=O)(=O)NC2Cc3ccccc3C2)cc1,,4.49%
COc1ccc(NC(=O)CCCC(=O)c2ccccc2)cc1,,5.32%
COc1ccc(C(=O)N2CCCC(C(=O)c3ccccc3OC)C2)cc1OC (stereo not drawn),,2.57%
CCn1c(CC(=O)Nc2ccccc2)nnc1SCC(=O)N1CCOCC1,,-3.65%
Cc1cc(C(=O)N/N=C/c2ccccn2)c2ccccc2n1,,1.06%
CN(C)S(=O)(=O)c1ccc(NC(=O)N2CCOCC2)cc1,,-9.25%
